M1 antag – human CHRM1 antagonism. P11229. inhibition, % at 3 µM. hit rate 1.3% among 360,000. CHO-K1 hM1, Fluo-8 calcium fluorescence, ACh EC80 antagonist. AID 588852;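 active = percent inhibition above its own plate's cutoff, namely the mean of that plate's compound wells plus 3 SD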;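 note: peak over basal fluorescence ratio during 140 s after agonist addition; 0% = ACh EC80 plus DMSO and 100% = DMSO alone without agonist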
Target sequence (P11229 whole entry, looked up): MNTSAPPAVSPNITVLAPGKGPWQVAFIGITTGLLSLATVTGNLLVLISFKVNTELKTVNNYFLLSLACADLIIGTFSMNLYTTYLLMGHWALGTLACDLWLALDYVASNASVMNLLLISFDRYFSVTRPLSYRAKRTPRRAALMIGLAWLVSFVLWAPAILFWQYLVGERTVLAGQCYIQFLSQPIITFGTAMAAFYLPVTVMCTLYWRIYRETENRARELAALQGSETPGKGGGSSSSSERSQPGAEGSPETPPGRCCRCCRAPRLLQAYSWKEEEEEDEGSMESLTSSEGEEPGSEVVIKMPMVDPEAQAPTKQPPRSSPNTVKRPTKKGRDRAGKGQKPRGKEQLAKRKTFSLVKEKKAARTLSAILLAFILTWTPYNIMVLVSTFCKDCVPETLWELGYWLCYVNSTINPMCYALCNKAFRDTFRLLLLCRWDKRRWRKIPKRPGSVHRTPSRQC
CHRM1 agonist – activates human CHRM1 receptor; P11229; CHO-K1 hM1, Fluo-8 calcium fluorescence, agonist mode; 0% DMSO, 100% acetylcholine EC100; activation, % at 3 µM; hit rate 0.33% among 360,000; AID 588814;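 active = activation above the run's mean compound activation plus 3 SD, cut at about 16% in these data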;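 note: peak over basal fluorescence ratio within a 140 s kinetic read after compound addition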
M4 ag – CHRM4 agonism in calcium assay; CHO-K1 hM4/Gqi5, Fluo-8 calcium fluorescence; vehicle 0%, full acetylcholine response 100%; hit rate 0.14% among 360,000; activation, % at 3 µM; P08173;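 active = activation above the run mean over all test wells plus 3 SD, cut at about 32% in these data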;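 note: peak over basal fluorescence ratio per well then scaled between controls; 0% = DMSO wells and 100% = acetylcholine at EC100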
M4 PAM – positive allosteric modulators of human muscarinic M4 receptor. P08173. CHO-K1 hM4/Gqi5, Fluo-8 calcium fluorescence, ACh EC20; 0% = ACh EC20, 100% = maximal ACh. activation, % at 3 µM. hit rate 0.4% among 360,000. AID 624126;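 active = activation above its plate's cutoff, the mean activation of sample wells plus 3 SD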
M1 PAM – potentiates human M1 receptor response to acetylcholine; activation, % at 3 µM; AID 588819; P11229; hit rate 0.088% among 360,000; CHO-K1 hM1, Fluo-8 calcium fluorescence, ACh EC20; 0% = ACh EC20, 100% = maximal ACh; in the data active = activation above about 19%, passing the limit was not always enough
CHRM4 antagonist – blocks acetylcholine activation of human M4 receptor; P08173; CHO-hM4 cells, ACh EC80, Fluo-8 calcium fluorescence; inhibition, % at 3 µM; hit rate 0.73% among 360,000; AID 624125;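 active = inhibition above its plate's cutoff, the mean inhibition of sample wells plus 3 SD, cut at about 27% in these data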;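 note: 0% = acetylcholine EC80 with DMSO and 100% = DMSO without agonist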
An asterisk follows results filed as active. Shown are actives, neighbours in structure and some others; about 2.2% of the full set was active somewhere.

SMILES | M1 antag | CHRM1 agonist | M4 ag | M4 PAM | M1 PAM | CHRM4 antagonist
Cc1nnc(SCC(=O)Nc2cccc(S(=O)(=O)N(C)c3ccccc3)c2)s1 | 36.0* | 0.7 | 12.8 | -8.0 | -19.0 | 24.9
Cc1c(CCOC(=O)C2C3CC4CC(C3)CC2C4)sc[n+]1CC(=O)c1ccc(Br)cc1 (configuration not stated) | 39.3* | -5.5 | 3.0 | -17.9 | -20.7 | 5.3
O=C(O)c1cccc2c1/C(=N/O)c1ccccc1-2 | -21.5 | 0.8 | 0.9 | 1.8 | 28.7* | -10.5
COc1ccc(NC(=O)c2ccc3nc(-c4ccccc4)c(-c4ccccc4)nc3c2)c(OC)c1 | 2.7 | -3.0 | 0.7 | 0.8 | 6.2 | 1.6
C[C@H](O)[C@@H]1C(=O)N2CCc3ccc(-c4ccccc4)cc3[C@@H]2C[C@@H]1N(C)C(=O)NC1CCCCC1 | 41.8* | -9.5 | -0.1 | 3.8 | -9.9 | -1.7
COc1ccc(N2C(=O)CCC(C(=O)O)C2c2ccc(F)cc2)cc1 (configuration not stated) | -1.5 | -1.4 | 0.3 | 8.3 | 0.0 | 6.4
CCOc1ccc(CCNC(=O)CCNC(=O)c2ccco2)cc1OCC | 1.8 | 3.3 | 1.4 | 19.0* | 14.4 | -8.4
Cc1ccc([C@H]2C[C@H](O)[C@@H](n3cc(C4CC4)nn3)CN2Cc2cccs2)cc1 | -14.6 | 9.5 | 1.1 | 3.3 | 19.3 | -15.6
C=CCn1c(=O)[nH]c2cc(C(=O)N3CCN(c4ccc(C(C)=O)cc4)CC3)ccc2c1=O | -10.7 | -2.4 | 5.1 | 4.3 | 5.1 | 10.4
CCN(CC)CCCN1C(=O)C(O)=C(C(=O)c2cc3ccccc3o2)C1c1ccccn1 (configuration not stated) | -8.8 | -2.9 | 1.6 | 15.3 | 8.8 | -0.8
COc1ccc(CN(Cc2ccc(C(=O)O)cc2)C(=S)Nc2ccccc2C)cc1OC | 1.3 | -5.8 | 0.5 | 1.6 | 10.4 | 7.8
CC(OC(=O)CCCN=C1NS(=O)(=O)c2ccccc21)C(=O)Nc1ccccc1F (configuration not stated) | -16.0 | 0.4 | 1.1 | 3.2 | 11.8 | -3.7
O=S(=O)(c1cccc2cccnc12)N1CCCCC1 | 3.3 | -0.5 | 0.6 | 4.3 | -0.5 | 6.1
O=C(Nc1cccc(O)c1)c1cc(-c2cccs2)on1 | -1.0 | 0.8 | 14.3 | -4.1 | -2.6 | -1.3
CCN1CCN(C(=O)CCCn2c(C)c3cnn(-c4ccccc4)c(=O)c3c2C)CC1 | -20.0 | -5.8 | 2.8 | 5.9 | 24.7* | -19.3
O=C(CNC(=O)c1nc[nH]c1C(=O)NCc1ccccc1)OCc1ccccc1 | 37.7* | -3.0 | 20.2 | -7.1 | -19.2 | 24.8
CCOC(=O)c1ccc(N2CCN(c3ccc(F)cc3)CC2)c(NC(=O)Nc2cccc(OC)c2)c1 | 34.4* | -5.0 | 2.8 | 2.7 | -15.5 | -2.8
Cc1ccc(C)c(/C=N/Nc2ccccn2)c1 | -7.5 | -3.7 | -0.4 | 11.3 | 6.0 | 0.0
CCOC(=O)c1c(-c2ccc(C)o2)csc1NC(=O)COC(=O)c1cccs1 | 1.5 | -2.8 | 11.0 | -15.5 | -10.1 | 29.2*
COc1ccc(-c2nn3c(-c4ccc(F)cc4)nnc3s2)cc1 | 3.7 | -4.4 | -0.2 | -4.5 | -1.2 | 5.9
O=C(NCc1cc(C(F)(F)F)ccc1Cl)c1cccc2c1C(=O)c1ccc(N3CCC(N4CCCCC4)CC3)cc1S2(=O)=O | 31.7* | -2.3 | 20.8 | -15.6 | -27.7 | 24.9
CCC1CCCCN1CCCNC(=O)CN1C(=O)CSc2ccc(S(=O)(=O)N3CCC(C)CC3)cc21 (configuration not stated) | 38.7* | -6.1 | -0.4 | -8.7 | -13.6 | 13.6
COc1ccc(-c2csc(N(CCCN(C)C)C(=O)c3ccc(Br)cc3)n2)cc1 | -1.2 | -7.4 | 16.0 | 47.0* | -8.0 | 23.4
CCOc1ccccc1C(=O)N(CN1CCCC1=O)c1ccc(C)c(Cl)c1 | -3.7 | -6.3 | 0.7 | -0.9 | 6.1 | 14.2
CCc1cc(OCCN2C(=O)NC(C)(C)C2=O)ccc1Cl | -2.4 | -2.1 | 1.3 | 4.6 | 1.7 | -5.9
Cc1ccc2nc(NCCNC(=O)c3ccccc3)c(C#N)cc2c1 | -4.4 | -2.2 | 0.1 | -14.0 | 3.3 | 51.1*
O=C(COc1ccc(Br)cc1CO)Nc1ccc(S(=O)(=O)N2CCCC2)cc1 | 58.3* | -3.4 | 15.4 | -10.4 | -26.1 | -1.9
CNC(=O)c1cc(Oc2ccc(NC(=O)Nc3ccc(Cl)c(C(F)(F)F)c3)cc2)ccn1 | 32.3 | -0.7 | 20.9 | -15.1 | -16.6 | 31.8*
CC(C)(C)c1ccccc1OCCCCN1CCCC1 | 4.4 | -4.0 | 7.0 | -3.3 | -0.2 | 3.6

Screening data deposited in PubChem BioAssay by The Scripps Research Institute Molecular Screening Center.
